Measured values taken from PubChem BioAssay AID686978 (National Center for Advancing Translational Sciences (NCATS), 2013).
Out of some 420,000 compounds screened, about 64,000 (15%) were called active. Inconclusive results (about 27%) are left out. The call rests on the fitted dose curve; in most records, active means well fitted inhibition curve with a large enough effect; inconclusive means small, poorly fitted or top-dose-only effect; inactive means flat fitted curve, though single readings scatter. The list is a sample of the results. A call without a number means that no potency is given here.
Potency means the concentration at half of the fitted maximal effect.

Test: qHTS for Inhibitors of human tyrosyl-DNA phosphodiesterase 1 (TDP1): qHTS in cells in absence of CPT; further: nearly all actives have a fitted effect of over 55% in size
Details: DT40 Tdp1-/- hTDP1 cells, no CPT, ATP luminescence, 48 h; activity change, negative = growth inhibition: at 46.2 µM (top of the series)
How it was run: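 DT40 Tdp1-/-;hTDP1 cells, no CPT (DMSO vehicle only), 400 cells/well; compounds pin-transferred; ≥48 hr, 37 °C; CellTiter-Glo 30 min RT dark, luminescence read.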
In the case of `COCC(C)NC(=O)c1ccc(Cl)c(Cl)c1` (configuration not stated), the Potency is reported as “inactive”. With `O=C(CCNS(=O)(=O)c1ccccc1)NCCSc1ccc(Br)cc1` the Potency was “inactive”. For `O=C(N/N=C/c1ccccn1)C12CC3CC(CC(C3)C1)C2`, the Potency was “inactive”. In the case of `Nc1nonc1-c1nc2ccccc2n1Cc1ccc(F)cc1`, the Potency is reported as 20.6 µM (active). With `CN1C(=O)c2ccccc2C(C(=O)NCCCN2CCCC2)C1c1c[nH]c2ccccc12` (configuration not stated) the Potency was “inactive”. For `COc1ccc(N2C(=O)C3CCCN3C2c2cc(OC)c(OC)cc2OC)cc1` (configuration not stated), the Potency was “inactive”. With `COc1cc(OC)c(N2CC(C(=O)Nc3cc(Cl)ccc3N3CCOCC3)CC2=O)cc1Cl` (configuration not stated) the Potency was 3.66 µM (active). For `COc1ccc(/C=C(/NC(=O)c2ccco2)C(=O)Nc2ccc(C(C)=O)cc2)cc1`, the Potency was “inactive”. With `O=C1C=C(NCCNc2c(F)c(F)c(CO)c(F)c2F)CCC1` the Potency was “inactive”. In the case of `C=CCOc1ccccc1NC(=O)CN1C(=O)CNC1=O`, the Potency is reported as “inactive”. For `COC(=O)c1ccc(-c2nc3cc(NC(C)=O)ccc3o2)cc1`, the Potency was “inactive”. In the case of `Cc1oc(-c2ccccc2F)nc1CS(=O)CC(=O)NCCN1CCCCC1C` (configuration not stated), the Potency is reported as “inactive”. With `CCCC1(C(=O)OC)NC(c2ccco2)C2C(=O)N(C)C(=O)C21` (configuration not stated) the Potency was “inactive”. In the case of `O=C(c1cc2ccccc2o1)N1CCN(S(=O)(=O)c2ccc(Cl)s2)CC1`, the Potency is reported as 14.6 µM (active). In the case of `CN1C[C@@H](CO)O[C@@H](n2cnc3c(N4CCN(CCO)CC4)ncnc32)C1`, the Potency is reported as “inactive”. For `COc1ccccc1-n1ccnc1SCC(=O)NC(C)(C)C`, the Potency was “inactive”. In the case of `O=C(Nc1cccc(-c2nc3ccccc3o2)c1)c1cccc(Br)c1`, the Potency is reported as 20.6 µM (active). For `O=C(O)CCCC(=O)Nc1ccc(Oc2cccc(C(F)(F)F)c2)nc1`, the Potency was “inactive”. With `CC(NC(=O)COC(=O)Cn1cc(C(F)(F)F)ccc1=O)c1ccccc1` (configuration not stated) the Potency was “inactive”. With `Cc1ccc2nc3c(cc(C(=O)NCCc4ccccc4)c(=N)n3CC3CCCO3)c(=O)n2c1` (configuration not stated) the Potency was 20.6 µM (active). With `C/C(=N\NC(=O)COc1c(C)cccc1C)c1cccs1` the Potency was “inactive”. In the case of `Cc1cc(C)c2nc(N3CCCC3)c(C#N)cc2c1`, the Potency is reported as “inactive”. For `Cc1ccc(S(=O)(=O)N2CCC(C(=O)N[C@@H](C)C(=O)NCc3ccccc3)CC2)cc1`, the Potency was “inactive”. For `CC(=O)NC(CC(=O)Nc1cccc(S(=O)(=O)N2CCCC2)c1)c1ccccc1` (configuration not stated), the Potency was “inactive”. In the case of `Cc1ccc(NC(=O)CSc2nn3c(=O)c(C)nnc3s2)cc1Cl`, the Potency is reported as “inactive”. For `COc1cc(C(=O)N2CCN(S(=O)(=O)c3ccc(C(C)C)cc3)CC2)ccc1OCC(=O)N1CCOCC1`, the Potency was “inactive”. With `CC(C)(C(=O)N1CCC1(C)C(=O)NS(=O)(=O)c1ccc(Br)cc1)c1ccccc1` (configuration not stated) the Potency was “inactive”. In the case of `CCn1cc(CN2CCC(C(=O)Nc3cccc(-c4cccc(Cl)c4)c3)CC2)c(C)n1`, the Potency is reported as 4.61 µM (active). For `O=C(CN1C(=O)NC2(CCc3ccccc32)C1=O)NC1CCCCC1` (configuration not stated), the Potency was “inactive”. With `CC(C)C(NC(=O)C1CCC(C(C)(C)C)CC1)C(=O)NCCCN1CCCCC1` (configuration not stated) the Potency was “inactive”. In the case of `CCN(CC)c1ccc(/C=N/Nc2nc(C)cc(C)n2)c(O)c1`, the Potency is reported as 3.26 µM (active). For `COc1ccc(C2=NN(C(=O)c3ccccc3C(=O)O)C(c3ccccc3O)C2)cc1` (configuration not stated), the Potency was “inactive”. With `CCC(=O)N1CCc2cc(S(=O)(=O)NCCC(=O)Nc3cccc(C)c3C)ccc21` the Potency was “inactive”. For `Cc1ccc(NC(=O)CC(=O)Nc2ccc(C)cc2)cc1`, the Potency was “inactive”. In the case of `CC(C)COc1ccc(C(=O)NNC(=O)CCC(=O)c2cccs2)cc1`, the Potency is reported as “inactive”. With `CCc1ccc(NC(=O)c2cc(S(=O)(=O)N3CCCC(C)C3)cn2C)cc1` (configuration not stated) the Potency was “inactive”. With `Cc1ccc(NC(=S)N(Cc2ccco2)C(C)c2cccs2)cc1` (configuration not stated) the Potency was “inactive”. With `Cc1ccn(CC(=O)NC2CCCN(Cc3ccccc3F)C2)n1` (configuration not stated) the Potency was “inactive”. With `O=C(NN1C(=O)C2C3C=CC(O3)C2C1=O)c1ccncc1` (configuration not stated) the Potency was “inactive”. For `COc1ccc(-c2noc(-c3ccc(C)cc3)n2)cc1`, the Potency was “inactive”. In the case of `CCN(CC(=O)NCc1ccc(F)cc1)S(=O)(=O)c1ccc(Cl)s1`, the Potency is reported as “inactive”. For `Cc1ccc2[nH]c(=O)c(CC(=O)O)c(-c3ccccc3)c2c1`, the Potency was “inactive”. For `S=c1[nH]nc(CSCc2ccc(Cl)cc2Cl)n1-c1ccccc1`, the Potency was 15.8 µM (active). In the case of `CC(=O)c1nn(-c2ccccc2)c(=Nc2ccccc2)cc1C`, the Potency is reported as “inactive”. In the case of `Cc1cccc(NC(=O)C2CCN(S(=O)(=O)c3c(C)noc3/C=C/c3ccco3)CC2)c1`, the Potency is reported as 20.6 µM (active). With `Cc1ccc(N(CC(=O)Nc2cc(C)cc(C)c2)S(=O)(=O)c2cccc3nonc23)cc1` the Potency was “inactive”. For `O=C(CSc1n[nH]c(=O)n1-c1ccccc1)Nc1ccccc1C(F)(F)F`, the Potency was “inactive”. For `CCCOC(=O)Nc1sc2c(c1C(=O)OCC)CCC2`, the Potency was “inactive”. With `O=C(NCCCO)C(=O)Nc1c2c(nn1-c1ccc(F)cc1)CSC2` the Potency was “inactive”. In the case of `COC(=O)c1cc2c(N)c(C(=O)c3ccc(Cl)cc3)sc2nc1C(OC)OC`, the Potency is reported as 14.6 µM (active). For `CSc1nnc(-c2ccncc2)n1CCCN1CCCC1=O`, the Potency was “inactive”. For `C/C(=N\NC(=O)Cc1ccc(Cl)cc1)c1ccccn1`, the Potency was 2.31 µM (active). In the case of `Cc1ccc(C(=O)NNC(=O)c2ccc3c(c2)OCCO3)cc1`, the Potency is reported as “inactive”. With `CC(C)N(c1ccccc1)c1ncnc(NCCC(=O)O)c1[N+](=O)[O-]` the Potency was “inactive”. For `O=C1C2C3C=CC(C3)C2C(=O)N1c1ncc([N+](=O)[O-])s1` (configuration not stated), the Potency was “inactive”. In the case of `COc1cc(/C=C/c2ccc(/C=C/c3cc(OC)c(OC)c(OC)c3)cc2)cc(OC)c1OC`, the Potency is reported as “inactive”. In the case of `Cc1onc(-c2ccccc2)c1C(=O)N1CCN(S(=O)(=O)c2ccccc2C(F)(F)F)CC1`, the Potency is reported as “inactive”. With `CC(C)(C)NC(=O)C(c1ccco1)N(Cc1ccc2c(c1)OCO2)C(=O)Cn1nnc2ccccc21` (configuration not stated) the Potency was “inactive”. For `Cn1c(=O)[nH]c(=O)c2c1nc(Br)n2CCCCSc1nc2ccccc2o1`, the Potency was 18.4 µM (active). In the case of `Cc1ccc(Cl)cc1NC(=O)C1CCCN(c2cnccn2)C1` (configuration not stated), the Potency is reported as “inactive”. With `CNS(=O)(=O)c1cccc(C(=O)OCC(=O)N2c3ccccc3NC(=O)C2(C)C)c1` the Potency was “inactive”. In the case of `Cc1nn(C(C)(C)C)c(OC(=O)CC(C)C)c1S(=O)(=O)c1ccccc1`, the Potency is reported as “inactive”. In the case of `COc1ccccc1C(=O)NNC(=O)c1ccc(NC(=O)c2ccccc2)cc1`, the Potency is reported as “inactive”. With `Cc1ccc(-n2ncc3c2CC(C)(C)CC3NC(=O)Cc2c(C)noc2C)cc1` (configuration not stated) the Potency was 23.1 µM (active). For `Cc1c(OC(C)C(=O)N[C@@H](Cc2ccccc2)C(=O)O)ccc2c3c(c(=O)oc12)CCCC3` (some centres not stated), the Potency was “inactive”. In the case of `Cn1nc(C(F)(F)F)c2cc(NC(=O)OCC(C)(C)C)sc21`, the Potency is reported as “inactive”. With `CCC(C)NC(=O)Cn1c(=O)n(-c2ccc(Cl)cc2)c(=O)c2c3c(sc21)CCCC3` (configuration not stated) the Potency was “inactive”. In the case of `O=C(Nc1ccn(Cc2ccccc2F)n1)c1ccc(COc2ccc(Cl)cc2Cl)o1`, the Potency is reported as 25.9 µM (active). For `COCc1cc(C)n(CC(=O)NCC2CCCO2)c(=O)c1C#N` (configuration not stated), the Potency was “inactive”. For `CCN1CCCC1CNC(=O)c1cc2cc(OC)c(OC)cc2[nH]1` (configuration not stated), the Potency was “inactive”. In the case of `O=C(CSCc1c(F)cccc1Cl)NCC1CCCO1` (configuration not stated), the Potency is reported as “inactive”. For `COC(=O)c1ccc2c(=O)n(CCN3CCOCC3)c(SCC(=O)Nc3cccc(OC)c3)nc2c1`, the Potency was “inactive”. With `CN(Cc1ccc(F)cc1Cl)S(=O)(=O)c1cccs1` the Potency was “inactive”. In the case of `CCCCCn1c(=O)[nH]c2cc(C(=O)Nc3cc(C)cc(C)c3)ccc2c1=O`, the Potency is reported as 4.61 µM (active). With `Cc1nc2cnc(N3CCN(C)CC3)nc2n(C[C@H]2CCCO2)c1=O` the Potency was “inactive”. With `CN(C)Cc1c(C#N)c2ccccc2n1C` the Potency was “inactive”. With `O=C(NCc1cccs1)C(=O)NCC1OCCCN1S(=O)(=O)c1ccc(F)cc1` (configuration not stated) the Potency was “inactive”. With `Cc1cccc(OCCNC(=O)CSc2ccc(C(F)(F)F)cc2[N+](=O)[O-])c1` the Potency was 16.4 µM (active). With `CCOC(=O)C1=CCC(c2ccc(F)cc2)N(S(=O)(=O)c2ccc(C)cc2)C1` (configuration not stated) the Potency was 18.4 µM (active). With `COc1ccc(S(=O)(=O)Nc2ccc(S(=O)(=O)N3CCCCC3)cc2)cc1OC` the Potency was “inactive”. For `Cn1nc(-c2ccccc2)c2cc([N+](=O)[O-])ccc21`, the Potency was “inactive”. In the case of `COc1ccccc1NC(=O)c1oc2ccccc2c1NC(=O)COc1ccccc1OC`, the Potency is reported as “inactive”. For `Cc1ccccc1NC(=O)CCOc1ccccc1`, the Potency was “inactive”. In the case of `Cc1ccc(NC(=O)OCc2cncs2)cc1`, the Potency is reported as “inactive”. In the case of `O=C(Cc1ccsc1)N1CCN(S(=O)(=O)c2cc(C(F)(F)F)cc(C(F)(F)F)c2)CC1`, the Potency is reported as “inactive”. For `O=C(COC(=O)CCC(=O)c1cccs1)NCc1ccco1`, the Potency was “inactive”. In the case of `CC(Cc1cccs1)NC(=O)NC1CCCCC1` (configuration not stated), the Potency is reported as “inactive”. With `CCN(CC)S(=O)(=O)c1ccc(Cl)c(C(=O)NCCN2CCOCC2)c1` the Potency was “inactive”. In the case of `COc1ccc(NC(=O)CCc2nnc3n(CC(C)C)c(=O)c4ccccc4n23)cc1OC`, the Potency is reported as “inactive”. For `CNC(=O)c1ccc2nc(NC(C)=O)sc2c1`, the Potency was “inactive”. For `CS(=O)(=O)N1CCC[C@@]2(CCN(c3ccncc3)C2)C1`, the Potency was “inactive”. In the case of `CC1(C)O[C@@H]2[C@H](O1)[C@@H](CO)O[C@H]2n1c(N2CCCCC2)nc2c(N)ncnc21`, the Potency is reported as “inactive”. For `COc1ccc(OC)c(S(=O)(=O)N2CCCC(C(=O)NCCc3ccccc3)C2)c1` (configuration not stated), the Potency was “inactive”. In the case of `CCN(Cc1ccccc1)C(=O)CCS(=O)(=O)c1ccc2c(c1)oc(=O)n2C`, the Potency is reported as “inactive”. In the case of `O=S1(=O)CCOC[C@H](Cc2ccccc2)N1Cc1ccccc1Br`, the Potency is reported as “inactive”. In the case of `O=C(CSc1ncn[nH]1)N/N=C/c1ccc(F)cc1`, the Potency is reported as “inactive”. For `CCC(=O)c1cc2c(cc1NC(=O)c1cccs1)OCCO2`, the Potency was “inactive”. With `COc1cc(OC)cc(-c2nc3nc(C)c(CCC(=O)Nc4ccc(C)cc4)c(C)n3n2)c1` the Potency was “inactive”. In the case of `N/C(=N\OC(=O)c1ccc2c(c1)OCO2)c1ccc(Br)cc1`, the Potency is reported as “inactive”. For `CCCCCOc1ccc(CSC2=NCCN2)cc1[N+](=O)[O-]`, the Potency was 23.1 µM (active). For `Cc1cccn2c(CN(C)C3CCCc4ccccc43)c(C(=O)N3CCOCC3)nc12` (configuration not stated), the Potency was 18.4 µM (active). In the case of `COc1ccc(N2C(=O)c3ccccc3NC2c2ccc(OC)c(CN3CCOCC3)c2)cc1` (configuration not stated), the Potency is reported as “inactive”. In the case of `Cc1ccc(N(C(=O)c2snc(C(N)=O)c2N)C(C(=O)NCC2CCCO2)c2c[nH]c3ccccc23)cc1` (configuration not stated), the Potency is reported as 4.11 µM (active). In the case of `Cc1noc(COc2ccccc2OCC(O)CNC(C)(C)C)n1` (configuration not stated), the Potency is reported as “inactive”. With `CC(=O)Nc1ccc(NS(=O)(=O)c2cc(C)sc2C)cc1` the Potency was “inactive”. With `COC(=O)[C@]1(C)CCC[C@@]2(C)C3CC[C@]4(OC(C)=O)C[C@@]3(CCC21)CC4=NO` (some centres not stated) the Potency was 16.4 µM (active). In the case of `COc1cccc(NC(=O)c2nn(-c3ccc(OC)cc3OC)c(=O)c3ccccc23)c1`, the Potency is reported as “inactive”.
